Measurements from PubChem BioAssay (Tox21).
“And” between values parts separate entries of the source, which are not always exact repeats. Equal entries are not always repeated. Inconclusive results are not listed. Some compounds were tested as several samples or in several runs, with calls that do not always agree. The source made the active and inactive calls. Unless noted, calls follow the shape of the dose curve; as a rule, active = well fitted curve in the direction sought with a large enough effect in the repeat runs; inconclusive = weak or mixed curves; inactive = no such curve, though single readings can be large; an effect the other way counts as inactive or inconclusive.

Columns and labels:
[1] = qHTS assay to identify small molecule agonists of the hypoxia (HIF-1) signaling pathway - cell viability counter screen (AID 1224844; calls by dose curve; also: nearly all actives have a fitted effect of over 50% in size)
Outline: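 In this counter screen, HRE-bla ME-180 cell viability after 17 hrs of compound exposure at 37C was read by CellTiter-Glo luminescence, multiplexed with the beta-lactamase reporter measurement.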

[2] = qHTS assay to identify small molecule agonists of H2AX (AID 1224845; active = well fitted activation curve with a large enough effect in the signal ratio in the repeat runs, not every such curve was filed as active; the % refers to the signal ratio; also: potency is read from the fitted curve at half-maximal effect)
Outline: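 Wild-type CHO-K1 cells plated overnight, then exposed 3 hr at 37C to compounds at 15 concentrations (0.76% DMSO). Lysed, then HTRF anti-pH2AX(S139)-cryptate/anti-H2AX-d2 detection after 24 hr at room temperature; emissions 665 and 620 nm.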

[3] = qHTS assay to identify small molecule agonists of the hypoxia (HIF-1) signaling pathway (AID 1224846; active = well fitted activation curve with a large enough effect in the signal ratio in the repeat runs, not every such curve was filed as active; the % refers to the signal ratio)
Outline: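 ME-180 HRE-bla reporter cells; compounds in DMSO, 17 h at 37C; read-out beta-lactamase via CCF4-AM FRET.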

[4] = qHTS assay to identify small molecule agonists of H2AX - cell viability counter screen (AID 1224847; calls by dose curve; also: top concentration of the series differs between compounds; nearly all actives have a fitted effect of over 30% in size)
Outline: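 Cytotoxicity counter screen in wild-type CHO-K1 cells: a 3 hr compound treatment at 37C across 15 concentrations, followed by CellTiter-Glo luminescence to gauge viable cells.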

[5] = qHTS RealTime-Glo MT Cell Viability Assay in HepG2 cells - 24 hour (AID 1224867); also: nearly all actives have a fitted effect of over 50% in size
Outline: (§1)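 HepG2 suspension premixed with RealTime-Glo reagents is plated at 600 cells per well and left 5 h at 37 C/5% CO2. Compounds in DMSO then go in, and bioluminescence reflecting viable cell number is recorded over 40 h.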

[6] = qHTS RealTime-Glo MT Cell Viability Assay in HEK293 cells - 32 hour (AID 1224868); also: top concentration of the series differs between compounds; nearly all actives have a fitted effect of over 50% in size
Outline: (§2)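 Reads taken at 0, 8, 16, 24, 32 and 40 h from the same wells. HEK293 cells (600/well) carried RealTime-Glo reagents from seeding, with compound added after a 5 h settle at 37 C.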

[7] = A CellTox Green Cytotoxicity Assay to monitor cytotoxicity in HEK293 cells - 0 hour (AID 1224869); also: nearly all actives have a fitted effect of over 50% in size
Outline: (§3)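 Real-time, in one plate: 600 HEK293 cells/well with dead-cell DNA dye, pinned compound after 5 h, 37 C incubation over 40 h; viable cells give no appreciable fluorescence.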

[8] = qHTS RealTime-Glo MT Cell Viability Assay in HepG2 cells - 40 hour (AID 1224870); also: nearly all actives have a fitted effect of over 50% in size
Outline: (§4)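 HepG2 cells mixed with RealTime-Glo MT reagents (NanoLuc plus cell-permeant prosubstrate) were seeded at 600 cells/well, incubated 5 h at 37 C/5% CO2, then pinned with compounds in DMSO; nonlytic luminescence tracked viability during 40 h treatment.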

[9] = A CellTox Green Cytotoxicity Assay to monitor cytotoxicity in HEK293 cells - 40 hour (AID 1224871); also: nearly all actives have a fitted effect of over 45% in size
Outline: as §3

[10] = qHTS RealTime-Glo MT Cell Viability Assay in HEK293 cells - 16 hour (AID 1224872)
Outline: as §2

[11] = qHTS RealTime-Glo MT Cell Viability Assay in HepG2 cells - 8 hour (AID 1224873); also: nearly all actives have a fitted effect of over 55% in size
Outline: as §4

[12] = qHTS RealTime-Glo MT Cell Viability Assay in HEK293 cells - 40 hour (AID 1224874); settings: RealTime-Glo luminescence; max response: stronger effect = lower value; also: nearly all actives have a fitted effect of over 50% in size
Outline: (§5)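 Kinetic, non-lysing viability readout. Seed HEK293 (600/well) with reagent, incubate 5 h at 37 C/5% CO2, pin 23 nL compound in DMSO, incubate at 37 C, read luminescence at 0, 8, 16, 24, 32, 40 h.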

[13] = A CellTox Green Cytotoxicity Assay to monitor cytotoxicity in HEK293 cells - 24 hour (AID 1224875); also: nearly all actives have a fitted effect of over 45% in size
Outline: as §3

[14] = A CellTox Green Cytotoxicity Assay to monitor cytotoxicity in HepG2 cells - 16 hour (AID 1224876); also: nearly all actives have a fitted effect of over 45% in size
Outline: (§6)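 Cytotoxicity was tracked as dead-cell DNA fluorescence in HepG2 cells treated with test compounds at 37 C; each time-point value comes from one kinetic series spanning 0, 8, 16, 24, 32 and 40 h.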

[15] = qHTS RealTime-Glo MT Cell Viability Assay in HepG2 cells - 32 hour (AID 1224877); also: nearly all actives have a fitted effect of over 55% in size
Outline: as §1

[16] = A CellTox Green Cytotoxicity Assay to monitor cytotoxicity in HepG2 cells - 24 hour (AID 1224878); also: nearly all actives have a fitted effect of over 45% in size
Outline: as §6

[17] = A CellTox Green Cytotoxicity Assay to monitor cytotoxicity in HepG2 cells - 40 hour (AID 1224879); also: nearly all actives have a fitted effect of over 40% in size; also: potency is read from the fitted curve at half-maximal effect
Outline: as §6

[18] = qHTS RealTime-Glo MT Cell Viability Assay in HEK293 cells - 0 hour (AID 1224880)
Outline: as §5

[19] = qHTS assay to identify small molecule antagonists of the estrogen related receptor (ERR) signaling pathway from Tox21 library (AID 1224848); also: nearly all actives have a fitted effect of over 50% in size; also: potency is read from the fitted curve at half-maximal effect
Outline: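 First, 2,000 ERR cells per well were plated and held 6 h at 37 C/5% CO2. Next, compounds in DMSO were pinned in and left 18 h at 37 C. Finally, ONE-Glo was added and luminescence read after 30 min at room temperature.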

[20] = qHTS assay to identify small molecule agonists of the estrogen related receptor (ERR) signaling pathway from Tox21 library (AID 1224849; calls by dose curve; also: nearly all actives have a fitted effect of over 15% in size); settings: ERR reporter cell line, ONE-Glo luciferase, 18 h
Outline: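 Luciferase activity in ERR pathway reporter cells served as the agonist readout; exposure lasted 18 h at 37 C, with ONE-Glo detection after 30 min at room temperature.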
% is scaled to controls: 0 for no effect and ±100 for the full control effect.

F[B-](F)(F)F
inactive and 115 µM (active): Potency [2]
inactive: Potency [1] | outcome [3] | Potency [4] | Potency [5] | Potency [6] | Potency [7] | Potency [8] | Potency [9] | Potency [10] | Potency [11] | max response [12] 7.4% and 8.65% and 0.515% | Potency [13] | Potency [14] | Potency [15] | Potency [16]
inactive and 39.5 µM (active): Potency [17]

CC(=O)C(=O)O
inactive: Potency [1] | Potency [2] | outcome [3] | Potency [4] | Potency [5] | Potency [6] | Potency [7] | Potency [8] | Potency [9] | Potency [10] | Potency [11] | max response [12] -1.91% and -9.51% and -2.01% | Potency [13] | Potency [14] | Potency [15] | Potency [16] | Potency [17] | Potency [18]

CN(N=O)C(=O)N[C@@H]1[C@@H](O)[C@H](O)[C@@H](CO)O[C@@H]1O
inactive: Potency [1] | Potency [2] | outcome [3] | Potency [4] | Potency [5] | Potency [6] | Potency [7] | Potency [8] | Potency [9] | Potency [10] | Potency [11] | max response [12] 1.13% and 4.9% and 1.17% | Potency [13] | Potency [14] | Potency [15] | Potency [16] | Potency [17] | Potency [18]

CS(=O)(=O)OCCCCOS(C)(=O)=O
inactive: Potency [1] | Potency [2] | outcome [3] | Potency [4] | Potency [19] | activity change, positive = activation ([20]; at 42.5 µM (top of the series)) -0.0445% | activity change, positive = activation ([20]; at 92.4 µM (top of the series)) -6.97% and 6.13% | Potency [5] | Potency [6] | Potency [7] | Potency [8] | Potency [9] | Potency [10] | Potency [11] | max response [12] 2.47% and 13.2% and 7.82% | Potency [13] | Potency [14] | Potency [15] | Potency [16] | Potency [17]

C/C=C/C=C/C(=O)O
inactive: Potency [1] | Potency [2] | outcome [3] | Potency [4] | Potency [5] | Potency [6] | Potency [7] | Potency [8] | Potency [9] | Potency [10] | Potency [11] | max response [12] 4.62% and 7.49% | Potency [13] | Potency [14] | Potency [15] | Potency [16] | Potency [17] | Potency [18]

O=C1O[C@H]([C@@H](O)CO)C(O)=C1O
inactive: Potency [1] | Potency [2] | outcome [3] | Potency [4] | Potency [5] | Potency [6] | Potency [7] | Potency [8] | Potency [9] | Potency [10] | Potency [11] | max response [12] 5.34% [middle of 5 runs] | Potency [13] | Potency [14] | Potency [15] | Potency [16] | Potency [17] | Potency [18]

CC(=O)CCC(=O)O
inactive: Potency [1] | Potency [2] | outcome [3] | Potency [4] | Potency [5] | Potency [6] | Potency [7] | Potency [8] | Potency [9] | Potency [10] | Potency [11] | max response [12] -1.85% and 3.92% and 7.17% | Potency [13] | Potency [14] | Potency [15] | Potency [16] | Potency [17] | Potency [18]

O=C(O)CC(O)C(=O)O (configuration not stated)
inactive: Potency [1] | Potency [2] | outcome [3] | Potency [4] | Potency [5] | Potency [6] | Potency [7] | Potency [8] | Potency [9] | Potency [10] | Potency [11] | max response [12] -23.9% and -4.53% and 7.17% | Potency [13] | Potency [14] | Potency [15] | Potency [16] | Potency [17] | Potency [18]

COc1ccc(C(Cl)=C(c2ccc(OC)cc2)c2ccc(OC)cc2)cc1
active: Potency [19] 21.6 µM and 27.3 µM and 26.6 µM
inactive: Potency [1] | Potency [2] | outcome [3] | Potency [4] | activity change, positive = activation ([20]; at 42.5 µM (top of the series)) -32.5% | activity change, positive = activation ([20]; at 92.4 µM (top of the series)) -45.8% and -43.7% | Potency [5] | Potency [6] | Potency [7] | Potency [8] | Potency [9] | Potency [10] | max response [12] -17.7% | Potency [13] | Potency [14] | Potency [15] | Potency [16] | Potency [17] | Potency [18]

C=CCc1ccc(O)c(OC)c1
inactive: Potency [1] | Potency [2] | outcome [3] | Potency [4] | Potency [5] | Potency [6] | Potency [7] | Potency [8] | Potency [9] | Potency [10] | Potency [11] | max response [12] -1.8% and -13.4% and 5.2% | Potency [13] | Potency [14] | Potency [15] | Potency [16] | Potency [17]
